This is an account of results in PubChem BioAssay (Tox21).

Inconclusive results are not listed. Where a call stands in place of a potency, no number is given. Calls of active or inactive are those of the source. Calls follow the shape of the dose curve; as a rule, active = well fitted cell-killing curve with a large enough effect in the repeat runs; inconclusive = weak or mixed curves, or effect the other way; inactive = flat fitted curve, though single readings scatter.
Potency is read from the fitted curve at half-maximal effect.

A short description of this experiment: cAMP Responsive Elements (CRE) small molecule agonists, cell-based qHTS assay: qHTS cell viability counter screen (AID 2060914). Also: nearly all actives have a fitted effect of over 50% in size. Particulars: CRE-bla HEK293T viability, CellTiter-Glo luminescence, 5 h; series mostly up to 92.4 µM. The text has this:
National Center for Advancing Translational Sciences [NCATS]
Division of Preclinical Innovation [DPI]
U.S. Environmental Protection Agency [EPA]
National Institutes of Environmental Health Sciences [NIEHS]
National Toxicology Program [NTP]
U.S. Food and Drug Administration [FDA]
CREB (cyclic-AMP Responsive Element Binding Protein) is a cellular transcription factor. It binds to certain DNA sequences called cAMP Responsive Elements (CRE) and regulates the transcription of the genes. […] This cell line can be used to find agonists/antagonists of the cyclic AMP signaling pathway. The activation of the report gene under culture conditions can be detected by fluorescence intensity. This cell line has been used to screen the Tox21 10K compound library to identify agonists that induce oxidative stress. The cytotoxicity of the Tox21 compound library against the CRE-bla cell line was tested in parallel by measuring the cell viability using CellTiter-Glo assay (Promega, Madison, WI) in the same wells.
Tox21 Assay Protocol Summary:
CRE-bla Hek 293T cells were suspended in assay medium (DMEM containing 10% dialyzed FBS, 0.1 mM NEAA, 1 mM sodium pyruvate and 25 mM HEPES) and dispensed at 2,000 cells/5 uL /well into 1536-well black wall/clear bottom plates using a Multidrop Combi (ThermoFisher Scientific, Waltham, MA) dispenser. After the assay plates were incubated at 37 C/5% CO2 for 18 hrs, 23 nL of compounds dissolved in DMSO, positive controls or DMSO only was transferred to the assay plate by a pintool workstation (Kalypsys, San Diego, CA). After the plates were incubated at 37 C/5% CO2 for 3 hrs, 1 uL of LiveBLAzer B/G FRET substrate (Invitrogen, Carlsbad, CA) was added to each well using Bioraptr Flying Reagent Dispenser (FRD, Aurora Discovery, San Diego, CA). The plates were incubated at room temperature for 2 h, then fluorescence intensities were measured using an Envision plate reader (PerkinElmer, Shelton, CT) at Excitation 405nm, Emission 460nm and 530nm. The % activity was determined from the ratio of 460nm/530nm. For cell viability readout that measures cytotoxicity, 4 uL /well of CellTiter-Glo reagent was added into the assay plates using Bioraptr FRD. After 30 min incubation at room temperature, the luminescence intensity in the assay plates was measured using a ViewLux (PerkinElmer, Shelton, CT) plate reader.
(In qHTS, concentration-response curves come from the screen itself.)
With `O=C1c2ccccc2C(=O)c2c(Cl)cccc21`, the Potency entry was “inactive”.
For the compound `C=C[C@@H](C)CCC=C(C)C`, the Potency entry was “inactive”.
`c1ccc2cc3c(ccc4ccccc43)cc2c1`: the Potency entry was “inactive”.
Same read-out and setting: the value for `C/C=C1/CC2C=CC1C2` (stereo not given) was “inactive”.
In the case of `COCc1ccc(COC)cc1`, the Potency result was “inactive”.
Still for that read-out and setting: the value for `CN1C(=O)c2ccc([N+](=O)[O-])cc2C1=O` was “inactive”; that for `Fc1ccc(C(c2ccc(F)cc2)N2CCN(C/C=C/c3ccccc3)CC2)cc1` was “inactive”.
Same read-out and setting: to `O=C(OCC(COC(=O)c1ccccc1)(COC(=O)c1ccccc1)COC(=O)c1ccccc1)c1ccccc1` belongs “inactive”; to `O=c1cc[nH]c(=S)[nH]1`, “inactive”; to `CCC(O)OCCCOC` (stereo not given), “inactive”.
The same measure, in the same setting: the value for `CC(O)CN(CCCN(C)C)CCCN(C)C` (stereo not given) was “inactive”.
Turning to `CCOC(=O)CC(C(C)=O)C(C)=O`, the Potency entry is “inactive”.
Same read-out and setting: to `CC(=O)/C=C/C1=C(C)CCCC1(C)C` belongs “inactive”; to `NC(=O)c1cc[n+](CC2=C(C(=O)[O-])N3C(=O)[C@@H](NC(=O)Cc4cccs4)[C@H]3SC2)cc1`, “inactive”; to `O=[N+]([O-])c1cccc(I)c1`, “inactive”.
The same measure, in the same setting: the value for `O=C(O)Cc1cc(I)c(Oc2cc(I)c(O)c(I)c2)c(I)c1` was “inactive”.
Same read-out and setting: to `COc1cc(C(=O)N2CCOCC2)cc(OC)c1OC` belongs “inactive”.
On to `O=C(c1ccccc1)C(O)c1ccccc1` (stereo not given), for which the Potency entry was “inactive”.
The same measure, in the same setting: the value for `CCOC(C)=O` was 24.5 µM (active).
For `O=C(CC(C(=O)OC1CCCCC1)S(=O)(=O)O)OC1CCCCC1` (stereo not given), the Potency entry was “inactive”.
As for `COC(=O)N/N=C/c1c[n+]([O-])c2ccccc2[n+]1[O-]`, the Potency entry is “inactive”.
The same measure, in the same setting: to `CC(C(=O)O)c1ccc(/C=C2\CCCCC2=O)cc1` (stereo not given) belongs “inactive”.
Still for that read-out and setting: the value for `CNC(=S)NC` was “inactive”; that for `Nc1cc([N+](=O)[O-])ccc1O` was “inactive”.
As for `C1CCC2=NCCCN2CC1`, the Potency result is “inactive”.
The same measure, in the same setting: the value for `c1ccc2cnccc2c1` was “inactive”; that for `c1ccc(-c2ccc(C(c3ccccc3)n3ccnc3)cc2)cc1` (stereo not given) was “inactive”.
Still for that read-out and setting: to `C[C@@H]1C[C@H]2[C@@H]3C[C@H](F)C4=CC(=O)C(Cl)=C[C@]4(C)[C@@]3(F)[C@@H](O)C[C@]2(C)[C@@]1(O)C(=O)CO` belongs “inactive”.
Regarding `CCO[Si](CCC1CCC2OC2C1)(OCC)OCC` (stereo not given), the Potency entry is “inactive”.
As to `CNC(=O)[C@H]1O[C@@H](n2cnc3c(NCc4cc(Cl)ccc4OCc4cc(C)no4)ncnc32)[C@H](O)[C@@H]1N`, the Potency entry was “inactive”.
As to `CCOC(=O)OC(C)OC1=C(C(=O)Nc2ccccn2)N(C)S(=O)(=O)c2ccccc21` (stereo not given), the Potency result was “inactive”.
Turning to `O=C(Nc1cccc(C2=NCCN2)c1)Nc1cccc(C2=NCCN2)c1`, the activity change, negative = cytotoxicity was 10.9% [at 18.9 µM] (inactive).
`COc1ccc2cccc(CCNC(C)=O)c2c1`: the Potency result was “inactive”.
The same measure, in the same setting: the value for `CC(=O)OC(C)C[N+](C)(C)C` (stereo not given) was “inactive”; that for `Cc1cc(OI)c(C(C)C)cc1-c1cc(C(C)C)c(OI)cc1C` was “inactive”; that for `CCCC(CC)CCCCCCCN` (stereo not given) was “inactive”.
On the same count and under the same terms, the value for `COc1cc(S(N)(=O)=O)cc(C(=O)O)c1OC` was “inactive”; that for `Nc1ccc(S(=O)(=O)Nc2cnc3ccccc3n2)cc1` was “inactive”.
Same read-out and setting: to `CC(C)c1ccccc1` belongs “inactive”.
Regarding `CCCCCC(N)=O`, the Potency entry is “inactive”.
